# System: RIVA
# Test: growth inhibition by drug alone (1 - RLU/untreated control) (fraction); higher = stronger inhibition
# Settings: 177Lu-lilotomab satetraxetan 0 ug/ml
# Description: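 RIVA (RI-1) ABC-DLBCL cells were pretreated or not for 18 h with 0.5 ug/ml 177Lu-lilotomab satetraxetan (600 MBq/mg), washed and seeded (3000 cells/well) on 384-well plates pre-printed with the Selleck Cambridge Cancer Compound library. Viability was read by RealTime-Glo luminescence on days 3-6 after seeding. Effect = 1 - RLU/mean RLU of the 48 untreated no-drug control wells per plate; Bliss score = (M-E)/(1-Fa).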
SMILES,"growth inhibition by drug alone (10 nM, time (day): 3)","growth inhibition by drug alone (10 nM, time (day): 4)","growth inhibition by drug alone (10 nM, time (day): 5)","growth inhibition by drug alone (10 nM, time (day): 6)","growth inhibition by drug alone (100 nM, time (day): 3)","growth inhibition by drug alone (100 nM, time (day): 4)","growth inhibition by drug alone (100 nM, time (day): 5)","growth inhibition by drug alone (100 nM, time (day): 6)"
CC(C)[C@]12O[C@H]1[C@@H]1O[C@]13[C@]1(O[C@H]1C[C@H]1C4=C(CC[C@@]13C)C(=O)OC4)[C@@H]2O [Triptolide],0.376,0.671,0.753,0.792,0.907,0.934,0.957,0.967
O=C(Oc1ccc([N+](=O)[O-])cc1)N1CCC(C(O)(c2ccc3c(c2)OCO3)c2ccc3c(c2)OCO3)CC1,0.0104,-0.0507,-0.0874,-0.233,-0.163,-0.136,-0.159,-0.226
CCC1(c2ccc(N)cc2)CCC(=O)NC1=O (stereo not given) [Aminoglutethimide (Cytadren)],-0.0651,-0.101,-0.237,-0.445,-0.578,-0.484,-0.518,-0.688
Cc1ccccc1-n1c(Cn2cnc3c(N)ncnc32)nc2cccc(C)c2c1=O,-0.0276,-0.0854,-0.0849,-0.118,0.0893,-0.00364,-0.0617,-0.104
CC[C@@H](C(=O)[C@@H](C)[C@@H](O)[C@H](C)[C@@H]1O[C@@H]([C@@H](CC)C(=O)O)CC[C@@H]1C)[C@H]1O[C@]2(C=C[C@@H](O)[C@]3(CC[C@@](C)([C@H]4CC[C@](O)(CC)[C@H](C)O4)O3)O2)[C@H](C)C[C@@H]1C [Salinomycin (Procoxacin)],0.136,0.0825,-0.0184,-0.226,0.144,0.126,0.0706,-0.0392
